{"source": "the supplement of paper PMC4962491", "system": "FaDu", "experiment": "mitochondrial oxygen consumption rate normalised to cell number, Z score vs plate DMSO wells; higher = higher oxygen consumption (negative = OCR reduction)", "conditions": "treatment time 24 h, assay medium: 5 mM glucose, 5 mM pyruvate, 4 mM glutamine", "procedure": "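Secondary screen: FaDu cells were incubated 24 h with the top 130 primary hits at 0.08, 0.4, 2 or 10 uM. Mitochondrial-specific OCR (basal minus antimycin A) was measured on a Seahorse XF96 in medium with 5 mM glucose, 5 mM pyruvate and 4 mM glutamine and normalised to Hoechst cell number. OCR score = (OCR - mean of plate DMSO wells) / SD of plate DMSO wells. Three repeats.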", "note": "± gives the standard deviation of the averaged measurements.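 Note: compound exposure in DMEM (4 mM L-glutamine, 5 mM glucose), antimycin A injected at 2 µM after the basal reading and its residual OCR subtracted from basal.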", "data": [{"smiles": "CCC(C)n1ncn(-c2ccc(N3CCN(c4ccc(OCC5COC(Cn6cncn6)(c6ccc(Cl)cc6Cl)O5)cc4)CC3)cc2)c1=O", "note": "(stereo not drawn)", "values": [{"measurement": "mitochondrial oxygen consumption rate normalised", "setting": "0.08 µM", "result": "0.265 ± 1.4"}, {"measurement": "mitochondrial oxygen consumption rate normalised", "setting": "0.4 µM", "result": "1.4 ± 0.68"}, {"measurement": "mitochondrial oxygen consumption rate normalised", "setting": "2 µM", "result": "-0.554 ± 1.1"}, {"measurement": "mitochondrial oxygen consumption rate normalised", "setting": "10 µM", "result": "-4.35 ± 1.6"}]}, {"smiles": "COc1cc(NS(C)(=O)=O)ccc1Nc1c2ccccc2nc2ccccc12", "values": [{"measurement": "mitochondrial oxygen consumption rate normalised", "setting": "0.08 µM", "result": "-0.738 ± 1.7"}, {"measurement": "mitochondrial oxygen consumption rate normalised", "setting": "0.4 µM", "result": "1.51 ± 1.1"}, {"measurement": "mitochondrial oxygen consumption rate normalised", "setting": "2 µM", "result": "-1.58 ± 0.81"}, {"measurement": "mitochondrial oxygen consumption rate normalised", "setting": "10 µM", "result": "-5.19 ± 1.7"}]}, {"smiles": "Cc1ccc2c(Br)cc(Br)c(OC(=O)c3ccccc3)c2n1", "values": [{"measurement": "mitochondrial oxygen consumption rate normalised", "setting": "0.08 µM", "result": "1.43 ± 0.79"}, {"measurement": "mitochondrial oxygen consumption rate normalised", "setting": "0.4 µM", "result": "0.324 ± 0.71"}, {"measurement": "mitochondrial oxygen consumption rate normalised", "setting": "2 µM", "result": "-3.89 ± 1.2"}, {"measurement": "mitochondrial oxygen consumption rate normalised", "setting": "10 µM", "result": "-4.73 ± 1.5"}]}, {"smiles": "CNC(=O)c1cc(Oc2ccc(NC(=O)Nc3ccc(Cl)c(C(F)(F)F)c3)cc2)ccn1", "values": [{"measurement": "mitochondrial oxygen consumption rate normalised", "setting": "0.08 µM", "result": "-1.33 ± 0.69"}, {"measurement": "mitochondrial oxygen consumption rate normalised", "setting": "0.4 µM", "result": "-0.411 ± 0.42"}, {"measurement": "mitochondrial oxygen consumption rate normalised", "setting": "2 µM", "result": "-1.86 ± 0.2"}, {"measurement": "mitochondrial oxygen consumption rate normalised", "setting": "10 µM", "result": "-12.1 ± 0.9"}]}, {"smiles": "CCCCCCCCCCCCCCCC[N+](C)(C)CCN(Cc1ccc(OC)cc1)c1ncccn1", "values": [{"measurement": "mitochondrial oxygen consumption rate normalised", "setting": "0.08 µM", "result": "0.201 ± 1.1"}, {"measurement": "mitochondrial oxygen consumption rate normalised", "setting": "0.4 µM", "result": "1.55 ± 0.82"}, {"measurement": "mitochondrial oxygen consumption rate normalised", "setting": "2 µM", "result": "0.248 ± 1.4"}, {"measurement": "mitochondrial oxygen consumption rate normalised", "setting": "10 µM", "result": "-5.99 ± 0.8"}]}, {"smiles": "Oc1c(Br)cc(Br)c2cccnc12", "values": [{"measurement": "mitochondrial oxygen consumption rate normalised", "setting": "0.08 µM", "result": "0.816 ± 1.4"}, {"measurement": "mitochondrial oxygen consumption rate normalised", "setting": "0.4 µM", "result": "1.29 ± 1"}, {"measurement": "mitochondrial oxygen consumption rate normalised", "setting": "2 µM", "result": "-0.243 ± 2.5"}, {"measurement": "mitochondrial oxygen consumption rate normalised", "setting": "10 µM", "result": "-3.74 ± 2"}]}, {"smiles": "Nc1nc2[nH]cnc2c(=S)[nH]1", "values": [{"measurement": "mitochondrial oxygen consumption rate normalised", "setting": "0.08 µM", "result": "-1.04 ± 1.9"}, {"measurement": "mitochondrial oxygen consumption rate normalised", "setting": "0.4 µM", "result": "-0.865 ± 0.14"}, {"measurement": "mitochondrial oxygen consumption rate normalised", "setting": "2 µM", "result": "-5.57 ± 0.33"}, {"measurement": "mitochondrial oxygen consumption rate normalised", "setting": "10 µM", "result": "-5.01 ± 1.4"}]}, {"smiles": "CC[n+]1c(-c2ccccc2)c2cc(N)ccc2c2ccc(N)cc21", "values": [{"measurement": "mitochondrial oxygen consumption rate normalised", "setting": "0.08 µM", "result": "-0.559 ± 1.1"}, {"measurement": "mitochondrial oxygen consumption rate normalised", "setting": "0.4 µM", "result": "-1.04 ± 0.79"}, {"measurement": "mitochondrial oxygen consumption rate normalised", "setting": "2 µM", "result": "-3.43 ± 2.4"}, {"measurement": "mitochondrial oxygen consumption rate normalised", "setting": "10 µM", "result": "-6.28 ± 1.8"}]}, {"smiles": "CC(=O)Oc1ccccc1C(=O)Nc1ncc([N+](=O)[O-])s1", "values": [{"measurement": "mitochondrial oxygen consumption rate normalised", "setting": "0.08 µM", "result": "0.233 ± 1.2"}, {"measurement": "mitochondrial oxygen consumption rate normalised", "setting": "0.4 µM", "result": "1.38 ± 0.59"}, {"measurement": "mitochondrial oxygen consumption rate normalised", "setting": "2 µM", "result": "1.82 ± 0.7"}, {"measurement": "mitochondrial oxygen consumption rate normalised", "setting": "10 µM", "result": "1.49 ± 1.2"}]}, {"smiles": "CCN(CC)CCCC(C)Nc1c2ccc(Cl)cc2nc2ccc(OC)cc12", "note": "(stereo not drawn)", "values": [{"measurement": "mitochondrial oxygen consumption rate normalised", "setting": "0.08 µM", "result": "-0.58 ± 1.2"}, {"measurement": "mitochondrial oxygen consumption rate normalised", "setting": "0.4 µM", "result": "0.524 ± 1.1"}, {"measurement": "mitochondrial oxygen consumption rate normalised", "setting": "2 µM", "result": "-2.47 ± 1.1"}]}, {"smiles": "O=[N+]([O-])c1ccc(O)c2ncccc12", "values": [{"measurement": "mitochondrial oxygen consumption rate normalised", "setting": "0.08 µM", "result": "0.333 ± 0.4"}, {"measurement": "mitochondrial oxygen consumption rate normalised", "setting": "0.4 µM", "result": "1.67 ± 1.1"}, {"measurement": "mitochondrial oxygen consumption rate normalised", "setting": "2 µM", "result": "-0.415 ± 1.2"}, {"measurement": "mitochondrial oxygen consumption rate normalised", "setting": "10 µM", "result": "-3.63 ± 2.5"}]}]}
